Measurements as given in PubChem BioAssay (NCI).
“And” between values parts separate entries of the source, which are not always exact repeats. Equal values may be shown once. Compounds without any hit were thinned out: in the full panel of roughly 83,000, 20% have a hit.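 How to read the values: 0–100, growth inhibition (40 = 60% inhibited); 0, no net growth; -100 to 0, cell death (-40 = 40% of starting cells died; -100 = all dead).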 The source made the active and inactive calls. Rule for the calls: active = growth percent below 10; inactive = the rest.

Tests used:
Experiment in all cases: NCI-60 one-dose screen, 48 h (100 = growth as untreated, 0 = no growth, -100 = all killed)
Details in all cases: 10 µM unless noted
[1] = test system: SR leukemia
[2] = test system: RPMI-8226 leukemia
[3] = test system: OVCAR-8 ovarian
[4] = test system: OVCAR-5 ovarian
[5] = test system: OVCAR-4 ovarian
[6] = test system: SK-OV-3 ovarian
[7] = test system: IGROV1 ovarian
[8] = test system: OVCAR-3 ovarian
[9] = test system: HS 578T breast
[10] = test system: NCI/ADR-RES ovarian
[11] = test system: T-47D breast
[12] = test system: BT-549 breast
[13] = test system: MDA-MB-435 melanoma
[14] = test system: SW-620 colon
[15] = test system: MCF7 breast
[16] = test system: HCT-116 colon
[17] = test system: HCC-2998 colon
[18] = test system: KM12 colon
[19] = test system: MDA-MB-468 breast

Measured: growth

CCOC(=O)/C(F)=C/C1CC1C(c1ccccc1)c1ccccc1 (configuration not stated)
inactive: [1] 63.3% | [2] 69.5% | [3] 105% | [4] 102% | [5] 87.3% | [6] 148% | [7] 90.8% | [8] 103% | [9] 81.3% | [10] 89.4% | [11] 70.7% | [12] 117% | [13] 84.8% | [14] 75.1% | [15] 80.7% | [16] 62% | [17] 102% | [18] 83.5% | [19] 36.2%

COc1ccc(-c2nc3ccc(-c4nnc(SCc5ccccc5)o4)cc3[nH]2)cc1
active: [1] 6.93% | [2] 7.16% | [3] -36.8% | [5] -57.7% | [6] 5.77% | [7] -17.1% | [8] -33.1% | [9] -17.5% | [10] -65.6% | [11] -41.9% | [12] -54% | [13] -29.5% | [14] 7.51% | [15] -20.2% | [16] -60.5% | [19] -23.8%
inactive: [4] 46.8% | [17] 25.4% | [18] 16.5%

Nc1nn2c(-c3cc4cc(Br)ccc4oc3=O)ccnc2c1N=Nc1ccc(S(N)(=O)=O)cc1
inactive: [1] 74.4% | [2] 109% | [3] 79% | [4] 112% | [5] 100% | [6] 58.9% | [7] 93.1% | [8] 103% | [9] 102% | [10] 103% | [11] 77% | [12] 128% | [13] 78.5% | [14] 58.6% | [15] 71.4% | [16] 56% | [17] 54.8% | [18] 48.3% | [19] 64.7%

CC1=C(C(=O)Nc2ccccc2)C(c2cccc3ccccc23)n2c(nc3ccccc32)N1 (configuration not stated)
inactive: [1] 72.4% | [2] 76.9% | [4] 76.3% | [5] 42.3% | [7] 68% | [8] 38.6% | [10] 32.2% | [11] 88.9% | [13] 74.4% | [14] 67.6% | [15] 38.5% | [17] 90.5% | [18] 89.9% | [19] 49.9%
active: [3] -0.819% | [6] -2.39% | [9] -13.9% | [12] -2.15% | [16] 0.0484%

O=C(CSc1nnc(-c2ccc(-c3nc4ccccc4[nH]3)cc2)o1)Nc1ccc(Br)cc1
inactive: [4] 44.7% | [5] 54.3% | [6] 79% | [7] 35.8% | [8] 34.2% | [9] 57.2% | [10] 21.5% | [11] 32.8% | [12] 37.1% | [13] 18.3% | [16] 10.3% | [17] 71.2% | [18] 21.7% | [19] 67.3%
active: [1] 5.23% | [2] 7.82% | [3] 4.46% | [14] -47% | [15] 9.69%

Nc1cc(-c2c[nH]c3ccc(Br)cc23)nc2cc(-c3c[nH]c4ccccc34)nn12
active: [1] 7.93% | [2] 0.137% | [3] -54.1% | [4] -72.7% | [5] -5.21% | [6] -43.6% | [7] -77.1% | [8] -34% | [9] -12.4% | [10] -17.9% | [11] -60.5% | [12] -21.4% | [13] -75.1% | [14] -83.2% | [15] -66.8% | [16] -78% | [17] -78.2% | [18] -65.4% | [19] -81.8%

COc1cc(C=O)ccc1Oc1nc(Nc2ccc(F)cc2)nc(N(C)C)n1
inactive: [2] 60% and 67% | [3] 85.3% and 56.7% | [4] 100% and 105% | [5] 56.4% and 47.8% | [6] 87.6% and 122% | [7] 96.7% and 49.3% | [8] 62.1% and 78.7% | [9] 85.5% and 41.5% | [10] 81.7% and 54.3% | [11] 33.3% and 66.1% | [12] 77.3% and 16.5% | [13] 71.1% and 88.1% | [14] 94.4% and 50.4% | [15] 53.2% and 45.4% | [16] 64.9% and 20.3% | [17] 108% and 75.6% | [18] 99.3% and 68.5% | [19] 36.4% and 53.5%
70.9% (inactive) and 6.2% (active): [1]

COc1c(B(O)O)cc(F)cc1-c1nc2c(F)cc3[nH]ncc3c2c2c1CCCC2
active: [2] -5.25% | [12] -62.2% | [14] 0.792% | [15] -2.86% | [16] 4.76% | [18] 7.55% | [19] -11%
inactive: [1] 33% | [3] 10.2% | [4] 15.9% | [5] 39.4% | [6] 25.1% | [7] 14.6% | [8] 18.6% | [9] 11.4% | [10] 17.4% | [11] 33.7% | [13] 31% | [17] 20.1%
